Results as given in PubChem BioAssay (Tox21).
Inconclusive results are not listed. Calls of active or inactive are those of the source. Calls come from the whole dose curve; as a rule, active = well fitted curve in the direction sought with a large enough effect in the repeat runs; inconclusive = weak or mixed curves; inactive = no such curve, though single readings can be large; an effect the other way counts as inactive or inconclusive.

Key:
[1] = A CellTox Green Cytotoxicity Assay to monitor cytotoxicity in HepG2 cells - 0 hour (AID 1224882); note: nearly all actives have a fitted effect of over 35% in size
How it was run: (§1)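 Continuous culture of HepG2 cells with a membrane-impermeant DNA dye; rising fluorescence marks dead cells. Compound exposure lasted up to 40 h at 37 C, with reads every 8 h from 0 h.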

[2] = A CellTox Green Cytotoxicity Assay to monitor cytotoxicity in HepG2 cells - 32 hour (AID 1224883); note: nearly all actives have a fitted effect of over 50% in size; note: potency is the fitted concentration of half-maximal effect
How it was run: as §1

[3] = A CellTox Green Cytotoxicity Assay to monitor cytotoxicity in HEK293 cells - 8 hour (AID 1224884); note: nearly all actives have a fitted effect of over 35% in size; note: potency is the fitted concentration of half-maximal effect
How it was run: (§2)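 Each value comes from one timepoint of a single continuous run in which HEK293 cells with CellTox Green were exposed to compound for up to 40 h at 37 C, dye fluorescence rising with cell death.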

[4] = qHTS RealTime-Glo MT Cell Viability Assay in HepG2 cells - 16 hour (AID 1224885); note: nearly all actives have a fitted effect of over 50% in size; note: potency is the fitted concentration of half-maximal effect
How it was run: (§3)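 Luminescence read-out: viable HepG2 cells reduce a prosubstrate to a NanoLuc substrate, giving a signal proportional to live cell number. Reads taken at 0, 8, 16, 24, 32 and 40 h of compound exposure at 37 C.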

[5] = qHTS RealTime-Glo MT Cell Viability Assay in HEK293 cells - 8 hour (AID 1224887); note: nearly all actives have a fitted effect of over 50% in size; note: potency is the fitted concentration of half-maximal effect; for activity change, negative = cytotoxicity: top concentration of the series differs between compounds
How it was run: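 qHTS format; HEK293 cells with NanoLuc/prosubstrate reagent, 37 C/5% CO2 for 5 h pre-dosing; compounds 23 nL in DMSO; luminescence at each time point reflects viable cells.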

[6] = A CellTox Green Cytotoxicity Assay to monitor cytotoxicity in HEK293 cells - 16 hour (AID 1224888); note: nearly all actives have a fitted effect of over 35% in size; note: potency is the fitted concentration of half-maximal effect
How it was run: as §2

[7] = qHTS RealTime-Glo MT Cell Viability Assay in HepG2 cells - 0 hour (AID 1224889); note: nearly all actives have a fitted effect of over 50% in size
How it was run: as §3

[8] = A CellTox Green Cytotoxicity Assay to monitor cytotoxicity in HepG2 cells - 8 hour (AID 1224890); note: nearly all actives have a fitted effect of over 45% in size; note: potency is the fitted concentration of half-maximal effect
How it was run: as §1

[9] = qHTS assay to identify small molecule antagonists of the estrogen receptor alpha (ER-alpha) signaling pathway using the BG1 cell line in the presence of 0.1 nM 17-beta-estradiol - cell viability counter screen (AID 1259241); note: nearly all actives have a fitted effect of over 40% in size; note: potency is the fitted concentration of half-maximal effect
How it was run: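 The cell line endogenously expresses full-length ER-alpha and carries four EREs driving luciferase. Cells are cultured 5 days hormone-free, treated 22 hr with compounds and 0.1 nM estradiol, then viability is read by fluorescence.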

[10] = qHTS RealTime-Glo MT Cell Viability Assay in HEK293 cells - 24 hour (AID 1224886); note: nearly all actives have a fitted effect of over 50% in size; note: potency is the fitted concentration of half-maximal effect; for activity change, negative = cytotoxicity: top concentration of the series differs between compounds
How it was run: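 Nonlytic real-time viability readout: viable cells convert prosubstrate to NanoLuc substrate, giving luminescence proportional to live cell number. HEK293, 600 cells/well, compound added after 5 h, continuous culture at 37 C.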
% is set by controls: 0 for no effect and ±100 for the full control effect.

Cc1cccc(C)n1
inactive: Potency [1] | Potency [2] | Potency [3] | Potency [4] | Potency [5] | Potency [6] | Potency [7] | Potency [8] | Potency [9]

CCOC(OCC)C(=O)c1ccccc1
inactive: Potency [1] | Potency [2] | Potency [3] | Potency [4] | Potency [5] | Potency [6] | Potency [7] | Potency [8] | Potency [9]

C(=C/c1ccccc1)/c1ccccc1
inactive: Potency [1] | Potency [2] | Potency [3] | Potency [4] | Potency [10] | Potency [5] | Potency [6] | Potency [7] | Potency [8] | Potency [9]

CCN(CC)CCCN(c1ccccc1)C1Cc2ccccc2C1
inactive: Potency [1] | Potency [3] | Potency [4] | Potency [5] | Potency [6] | Potency [7] | Potency [8] | Potency [9]
active: Potency [2] 23.9 µM

CC(CN(C)C)CN1c2ccccc2CCc2ccccc21 (stereo not given)
active: Potency [2] 23.9 µM
inactive: Potency [1] | Potency [3] | Potency [4] | Potency [5] | Potency [6] | Potency [7] | Potency [8] | Potency [9]

CCN(CC)CCNc1ccc(CO)c2sc3ccccc3c(=O)c12
active: Potency [2] 13.4 µM | Potency [4] 23.9 µM | Potency [10] 16.9 µM
inactive: Potency [1] | Potency [3] | Potency [6] | Potency [7] | Potency [8]

O=C1NCN(c2ccccc2)C12CCN(CCCC(c1ccc(F)cc1)c1ccc(F)cc1)CC2
active: Potency [2] 6.74 µM | Potency [4] 7.56 µM | Potency [10] 19 µM | Potency [8] 10.7 µM | Potency [9] 13.3 µM
inactive: Potency [1] | Potency [3] | Potency [7]

O=C1c2c(O)ccc([N+](=O)[O-])c2C(=O)c2c([N+](=O)[O-])ccc(O)c21
active: Potency [4] 24.3 µM | Potency [10] 19.3 µM | Potency [5] 7.69 µM | Potency [9] 30.4 µM
inactive: Potency [1] | Potency [2] | Potency [3] | Potency [6] | Potency [8]

CN(C)CCCN1c2ccccc2CCc2ccccc21
inactive: Potency [1] | Potency [3] | Potency [4] | Potency [10] | Potency [5] | Potency [6] | Potency [8] | Potency [9]
active: Potency [2] 54.9 µM

CCC(=O)CC(C)CC (stereo not given)
inactive: cytotoxicity [1] 11.3% [at 0.29 µM] | cytotoxicity increase [2] 8.4% [at 0.29 µM] | cytotoxicity increase [3] 19.1% [at 0.29 µM] | activity change, negative = cytotoxic [4] 0.759% [at 0.29 µM] | activity change, negative = cytotoxicity [5] 3.45% [at 0.29 µM] | activity change [6] 10.7% [at 0.29 µM, hits give high values] | activity change, negative = cytotoxicity [7] 5.37% [at 0.29 µM] | cytotoxicity increase [8] 2.33% [at 0.29 µM] | activity change, negative = cytotoxicity [9] -17.1% [at 0.349 µM]

CC1(C)C(=O)N(Br)C(=O)N1Br
inactive: Potency [1] | Potency [2] | Potency [3] | Potency [4] | Potency [5] | Potency [6] | Potency [7] | Potency [8] | Potency [9]

CCC1(c2cnc[nH]2)Cc2ccccc2C1
inactive: Potency [1] | Potency [2] | Potency [3] | Potency [4] | Potency [5] | Potency [6] | Potency [7] | Potency [8]

CN(C)CCOC(c1ccccc1)c1ccccc1 (tested in a mixture with another compound)
inactive: Potency [1] | Potency [2] | Potency [3] | Potency [4] | Potency [5] | Potency [6] | Potency [7] | Potency [8]

Oc1ccc(-c2ccccc2)c(Cl)c1
inactive: Potency [1] | Potency [3] | Potency [4] | Potency [7] | Potency [9]
active: Potency [2] 49 µM | Potency [10] 24.5 µM

Cc1cc(C)c(C=O)c(C)c1
inactive: Potency [1] | Potency [2] | Potency [3] | Potency [4] | Potency [10] | Potency [5] | Potency [6] | Potency [7] | Potency [9]

O=C1C=CC(=O)N1c1ccccc1
active: Potency [2] 13.8 µM | Potency [3] 24.5 µM | Potency [4] 15.5 µM | Potency [5] 43.6 µM | Potency [6] 13.8 µM | Potency [8] 34.7 µM | Potency [9] 61.1 µM
inactive: Potency [1] | Potency [7]

CCOC(=O)CC(C)O (stereo not given)
inactive: Potency [1] | Potency [2] | Potency [3] | Potency [4] | Potency [10] | Potency [5] | Potency [6] | Potency [7] | Potency [9]

Cc1cccc(Br)c1
inactive: Potency [1] | Potency [2] | Potency [3] | Potency [4] | Potency [10] | Potency [5] | Potency [6] | Potency [8] | Potency [9]

c1cc2c3c(c1)ccc1cccc(c13)C2
inactive: Potency [1] | Potency [2] | Potency [4] | Potency [10] | Potency [5] | Potency [7] | Potency [8] | Potency [9]
active: Potency [3] 56.1 µM

N#CSCSc1nc2ccccc2s1
active: Potency [2] 24.5 µM | Potency [4] 43.6 µM | Potency [10] 15.5 µM | Potency [5] 21.9 µM
inactive: Potency [1] | Potency [3] | Potency [6] | Potency [7] | Potency [9]
